Measured values as given in PubChem BioAssay (NCI).
About 79,000 compounds went through this panel and 15% of them were active in at least one assay; those are over-represented in the sample as a whole. Values without a mark were called inactive. Active and inactive are the calls of the source. Rule as the data show it: active = growth inhibition above about 70%; inactive = the rest.

Tests used:
[1] = NCI Yeast Anticancer Drug Screen. Data for the rad50 strain (AID 155);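 also: 0% = growth of vehicle-only cultures of the same strain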; conditions: S. cerevisiae rad50 strain growth inhibition, hits give high values
Summary of the method: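 Genetically altered yeast (DNA repair pathway); compound treatment; growth inhibition vs vehicle ctrl.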

[2] = NCI Yeast Anticancer Drug Screen. Data for the mec2-1 strain (AID 157); conditions: S. cerevisiae mec2-1 strain, hits give high values
Summary of the method: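 Compounds were applied to mec2-1 yeast cells. Their growth was then compared with that of vehicle-treated cultures to give growth inhibition.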

[3] = NCI Yeast Anticancer Drug Screen. Data for the sgs1 mgt1 strain (AID 161);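 also: 0% = growth of cultures given vehicle only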; conditions: S. cerevisiae sgs1 mgt1 strain, hits give high values
Summary of the method: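 This yeast growth screen uses a strain with defined DNA-repair lesions; compound-treated growth is compared with vehicle-treated growth.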

[4] = NCI Yeast Anticancer Drug Screen. Data for the cln2 rad14 strain (AID 165);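 also: 0% = growth equal to vehicle treated cultures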; conditions: S. cerevisiae cln2 rad14 strain, hits give high values
Summary of the method: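 Strain: cln2 rad14 yeast, altered in cell cycle control and DNA damage repair. Read-out: growth inhibition vs vehicle.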

[5] = NCI Yeast Anticancer Drug Screen. Data for the bub3 strain (AID 167); conditions: S. cerevisiae bub3 mutant strain, hits give high values
Summary of the method: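 Yeast carrying a defined mutation is treated with each compound, and growth is compared with that of vehicle-exposed cells to give inhibition.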

[6] = NCI Yeast Anticancer Drug Screen. Data for the mlh1 rad18 strain (AID 175); conditions: S. cerevisiae mlh1 rad18 strain growth inhibition, hits give high values
Summary of the method: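 A repair-deficient yeast strain is exposed to test compound, and growth is scored relative to vehicle-treated controls.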

[7] = at 5.0 µM (retest, dose inferred, filed as 0.5)
[8] = at 50.0 µM (retest, dose inferred, filed as 5.0)

O=C1c2ccccc2Cc2cc(O)ccc21
growth inhibition [1, 7]: 29% | growth inhibition [1, 8]: 94% (active) | growth inhibition ([1]; at 50.0 µM): 47.5% | growth inhibition [2, 7]: 13% | growth inhibition [2, 8]: 92% (active) | growth inhibition ([2]; at 50.0 µM): 48.4% | growth inhibition [3, 7]: 8% | growth inhibition [3, 8]: 91% (active) | growth inhibition ([3]; at 50.0 µM): 45% | growth inhibition [4, 7]: 4% | growth inhibition [4, 8]: 88% (active) | growth inhibition ([4]; at 50.0 µM): 82.5% (active) | growth inhibition [5, 7]: 2% | growth inhibition [5, 8]: 89% (active) | growth inhibition ([5]; at 50.0 µM): 88.6% (active) | growth inhibition [6, 7]: 10% | growth inhibition [6, 8]: 92% (active) | growth inhibition ([6]; at 50.0 µM): 91.3% (active)

S=C(SSSSC(=S)N1CCCCC1)N1CCCCC1
growth inhibition [1, 7]: 45% | growth inhibition [1, 8]: 92% (active) | growth inhibition ([1]; at 50.0 µM): 66.8% | growth inhibition [2, 7]: 39% | growth inhibition [2, 8]: 95% (active) | growth inhibition ([2]; at 50.0 µM): 19.9% | growth inhibition [3, 7]: 39% | growth inhibition [3, 8]: 96% (active) | growth inhibition ([3]; at 50.0 µM): 43.1% | growth inhibition [4, 7]: 39% | growth inhibition [4, 8]: 94% (active) | growth inhibition ([4]; at 50.0 µM): 9.35% | growth inhibition [5, 7]: 40% | growth inhibition [5, 8]: 95% (active) | growth inhibition ([5]; at 50.0 µM): 73.5% (active) | growth inhibition [6, 7]: 57% | growth inhibition [6, 8]: 93% (active) | growth inhibition ([6]; at 50.0 µM): 81% (active)

c1csc(CNCc2cccs2)c1
growth inhibition [1, 7]: -3% | growth inhibition [1, 8]: -5% | growth inhibition ([1]; at 50.0 µM): -13.9% | growth inhibition [2, 7]: -2% | growth inhibition [2, 8]: 1% | growth inhibition ([2]; at 50.0 µM): 1.45% | growth inhibition [3, 7]: -1% | growth inhibition [3, 8]: -5% | growth inhibition ([3]; at 50.0 µM): -1.2% | growth inhibition [4, 7]: -4% | growth inhibition [4, 8]: -4% | growth inhibition ([4]; at 50.0 µM): -23.4% | growth inhibition [5, 7]: -1% | growth inhibition [5, 8]: -5% | growth inhibition ([5]; at 50.0 µM): 1.3% | growth inhibition [6, 7]: 0% | growth inhibition [6, 8]: -7% | growth inhibition ([6]; at 50.0 µM): 37.3%

Nc1ccc(N=Nc2ccccc2)c2ccccc12
growth inhibition [1, 7]: 9% | growth inhibition [1, 8]: 96% (active) | growth inhibition ([1]; at 50.0 µM): 97.8% (active) | growth inhibition [2, 7]: 0% | growth inhibition [2, 8]: 98% (active) | growth inhibition ([2]; at 50.0 µM): 99% (active) | growth inhibition [3, 7]: 3% | growth inhibition [3, 8]: 98% (active) | growth inhibition ([3]; at 50.0 µM): 98.5% (active) | growth inhibition [4, 7]: 0% | growth inhibition [4, 8]: 97% (active) | growth inhibition ([4]; at 50.0 µM): 98.5% (active) | growth inhibition [5, 7]: 2% | growth inhibition [5, 8]: 99% (active) | growth inhibition ([5]; at 50.0 µM): 98.3% (active) | growth inhibition [6, 7]: 4% | growth inhibition [6, 8]: 98% (active) | growth inhibition ([6]; at 50.0 µM): 97.6% (active)

COC(=O)C1(Cc2ccc3c(c2)CCC3)Cc2ccc3c(c2C1O)CCC3 (stereo not given)
growth inhibition [1, 7]: -2% | growth inhibition [1, 8]: 94% (active) | growth inhibition ([1]; at 50.0 µM): 94.6% (active) | growth inhibition [2, 7]: -1% | growth inhibition [2, 8]: 96% (active) | growth inhibition ([2]; at 50.0 µM): 94.3% (active) | growth inhibition [3, 7]: 15% | growth inhibition [3, 8]: 97% (active) | growth inhibition ([3]; at 50.0 µM): 89.9% (active) | growth inhibition [4, 7]: -4% | growth inhibition [4, 8]: 94% (active) | growth inhibition ([4]; at 50.0 µM): 85% (active) | growth inhibition [5, 7]: -1% | growth inhibition [5, 8]: 95% (active) | growth inhibition ([5]; at 50.0 µM): 93.7% (active) | growth inhibition [6, 7]: 4% | growth inhibition [6, 8]: 94% (active) | growth inhibition ([6]; at 50.0 µM): 85.3% (active)

Nc1ccccc1O
growth inhibition [1, 7]: 26% | growth inhibition [1, 8]: 58% | growth inhibition ([1]; at 50.0 µM): 55.8% | growth inhibition [2, 7]: 17% | growth inhibition [2, 8]: 37% | growth inhibition ([2]; at 50.0 µM): 35% | growth inhibition [3, 7]: 17% | growth inhibition [3, 8]: 40% | growth inhibition ([3]; at 50.0 µM): 51.1% | growth inhibition [4, 7]: 15% | growth inhibition [4, 8]: 30% | growth inhibition ([4]; at 50.0 µM): 8.3% | growth inhibition [5, 7]: 54% | growth inhibition [5, 8]: 77% (active) | growth inhibition ([5]; at 50.0 µM): 71% (active) | growth inhibition [6, 7]: 45% | growth inhibition [6, 8]: 77% (active) | growth inhibition ([6]; at 50.0 µM): 73.2% (active)

CC(=O)OC(OC(C)=O)c1ccc([N+](=O)[O-])o1
growth inhibition [1, 7]: -7% | growth inhibition [1, 8]: -39% | growth inhibition ([1]; at 50.0 µM): 99.4% (active) | growth inhibition [2, 7]: -23% | growth inhibition [2, 8]: -22% | growth inhibition ([2]; at 50.0 µM): 99% (active) | growth inhibition [3, 7]: -5% | growth inhibition [3, 8]: -10% | growth inhibition ([3]; at 50.0 µM): 99.3% (active) | growth inhibition [4, 7]: -3% | growth inhibition [4, 8]: -23% | growth inhibition ([4]; at 50.0 µM): 99.2% (active) | growth inhibition [5, 7]: -20% | growth inhibition [5, 8]: -87% | growth inhibition ([5]; at 50.0 µM): 99.5% (active) | growth inhibition [6, 7]: 5% | growth inhibition [6, 8]: 4% | growth inhibition ([6]; at 50.0 µM): 99% (active)

CNC(C)C(=O)c1ccc2ccc3ccccc3c2c1 (stereo not given)
growth inhibition [1, 7]: -3% | growth inhibition [1, 8]: 24% | growth inhibition ([1]; at 50.0 µM): 54.5% | growth inhibition [2, 7]: -5% | growth inhibition [2, 8]: 12% | growth inhibition ([2]; at 50.0 µM): 46.6% | growth inhibition [3, 7]: -2% | growth inhibition [3, 8]: 34% | growth inhibition ([3]; at 50.0 µM): 58.9% | growth inhibition [4, 7]: 0% | growth inhibition [4, 8]: 16% | growth inhibition ([4]; at 50.0 µM): 17.6% | growth inhibition [5, 7]: -3% | growth inhibition [5, 8]: 24% | growth inhibition ([5]; at 50.0 µM): 67.8% | growth inhibition [6, 7]: -6% | growth inhibition [6, 8]: 28% | growth inhibition ([6]; at 50.0 µM): 71.5% (active)

CCC(=O)Oc1ccc(-c2ccccc2)cc1Cl
growth inhibition [1, 7]: -3% | growth inhibition [1, 8]: 98% (active) | growth inhibition ([1]; at 50.0 µM): 97% (active) | growth inhibition [2, 7]: -3% | growth inhibition [2, 8]: 99% (active) | growth inhibition ([2]; at 50.0 µM): 98.2% (active) | growth inhibition [3, 7]: -2% | growth inhibition [3, 8]: 96% (active) | growth inhibition ([3]; at 50.0 µM): 97.5% (active) | growth inhibition [4, 7]: -2% | growth inhibition [4, 8]: 98% (active) | growth inhibition ([4]; at 50.0 µM): 96% (active) | growth inhibition [5, 7]: 14% | growth inhibition [5, 8]: 99% (active) | growth inhibition ([5]; at 50.0 µM): 98.8% (active) | growth inhibition [6, 7]: 0% | growth inhibition [6, 8]: 98% (active) | growth inhibition ([6]; at 50.0 µM): 98.2% (active)

CCCC12C=C(OC)C(=O)C=C1OC(c1ccc3c(c1)OCO3)C2C (stereo not given)
growth inhibition [1, 7]: 0% | growth inhibition [1, 8]: 55% | growth inhibition ([1]; at 50.0 µM): 43.9% | growth inhibition [2, 7]: -2% | growth inhibition [2, 8]: 81% (active) | growth inhibition ([2]; at 50.0 µM): 70.8% (active) | growth inhibition [3, 7]: 0% | growth inhibition [3, 8]: 86% (active) | growth inhibition ([3]; at 50.0 µM): 80.8% (active) | growth inhibition [4, 7]: -6% | growth inhibition [4, 8]: 53% | growth inhibition ([4]; at 50.0 µM): 64.8% | growth inhibition [5, 7]: 19% | growth inhibition [5, 8]: 89% (active) | growth inhibition ([5]; at 50.0 µM): 79.3% (active) | growth inhibition [6, 7]: -4% | growth inhibition [6, 8]: 70% (active) | growth inhibition ([6]; at 50.0 µM): 55.1%
